# According to PubChem BioAssay (Tox21):
# “And” between values parts separate entries of the source, which are not always exact repeats. Equal entries are not always repeated. The source made the active and inactive calls. Where a call stands in place of a potency, no number is given. Unless noted, calls come from the whole dose curve; as a rule, active = well fitted curve in the direction sought with a large enough effect in the repeat runs; inconclusive = weak or mixed curves; inactive = no such curve, though single readings can be large; an effect the other way counts as inactive or inconclusive.
# Key:
# [1] = qHTS assay to test for compound auto fluorescence at 535 nm (green) in HEK293 cells (AID 720680)
# [2] = qHTS assay to test for compound auto fluorescence at 460 nm (blue) in HEK293 cell free culture (AID 720681)
# Procedure, shortened: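 Blue fluorescence (Ex 405/Em 460 nm, triamterene-equivalent) was read immediately after pin transfer of compound or DMSO into medium (DMEM, 10% FBS) without cells.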
# [3] = qHTS assay to test for compound auto fluorescence at 535 nm (green) in HEK293 cell free culture (AID 720682)
# Procedure, shortened: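 Fluorescein serves as the green reference fluorophore; each compound's intrinsic emission at 535 nm (excitation 485 nm) is reported as an equivalent amount of that dye, measured in serum-containing DMEM without cells.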
# [4] = qHTS assay to test for compound auto fluorescence at 590 nm (red) in HEK293 cell free culture (AID 720683)
# Procedure, shortened: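 Red-channel autofluorescence of compounds in culture medium (DMEM, 10% FBS), no cells, measured at 540/590 nm. Rose Bengal sodium is the reference fluorophore for equivalence.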
# [5] = qHTS assay to test for compound auto fluorescence at 590 nm (red) in HepG2 cell free culture (AID 720684)
# Procedure, shortened: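 Steps: dispense MEM/10% FBS medium, no cells; pin compound or DMSO vehicle; read red channel, Ex/Em 540/590 nm. Output given as Rose Bengal sodium equivalents.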
# [6] = qHTS assay to test for compound auto fluorescence at 460 nm (blue) in HepG2 cell free culture (AID 720685)
# Procedure, shortened: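 Compound (23 nL) or DMSO pinned into cell-free MEM with 10% FBS; blue fluorescence read at 405/460 nm excitation/emission, expressed as auto-fluorescence equivalency to triamterene.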
# [7] = qHTS assay to test for compound auto fluorescence at 535 nm (green) in HepG2 cell free culture (AID 720686)
# [8] = qHTS assay to test for compound auto fluorescence at 460 nm (blue) in HepG2 cells (AID 720687)
# Procedure, shortened: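 Blue-channel autofluorescence (Ex/Em 405/460 nm, triamterene-equivalent) was measured after 1 hr compound exposure at 37 C, 5% CO2. Cells were HepG2, plated overnight at 37 C in MEM plus 10% FBS.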
# [9] = qHTS assay for identifying genotoxic compounds that show differential cytotoxicity against isogenic chicken DT40 cell lines with known DNA damage response pathways - wild type cell line (AID 743012); note: nearly all actives have a fitted effect of over 60% in size; note: potency is the fitted concentration of half-maximal effect
# Procedure, shortened: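 Wild type DT40, 300 cells/well, ~0.5 h settle at 37 C/5% CO2; compounds in DMSO added by pintool; 40 h at 37 C/5% CO2; CellTiter-Glo, 30 min RT; luminescence.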
# [10] = qHTS assay for identifying genotoxic compounds that show differential cytotoxicity against isogenic chicken DT40 cell lines with known DNA damage response pathways - Rev3 mutant cell line (AID 743014); note: nearly all actives have a fitted effect of over 55% in size; note: potency is the fitted concentration of half-maximal effect
# [11] = qHTS assay for identifying genotoxic compounds that show differential cytotoxicity against isogenic chicken DT40 cell lines with known DNA damage response pathways - Rad54/Ku70 mutant cell line (AID 743015); note: nearly all actives have a fitted effect of over 60% in size; note: potency is the fitted concentration of half-maximal effect
# [12] = biological target: Androgen receptor (Homo sapiens) (UniProt P10275); assay: qHTS assay to identify small molecule agonists of the androgen receptor (AR) signaling pathway (AID 743036; active = well fitted activation curve with a large enough effect in the signal ratio in the repeat runs, with a control signal flat, not every such curve was filed as active; inconclusive = weak or mixed curves, or effect the other way; inactive = no such curve, though single readings can be large or run the other way; the % refers to the signal ratio)
# Procedure, shortened: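 Fluorescence from a beta-lactamase FRET substrate served as read-out in AR-UAS-bla GripTite HEK293 cells. Cells were treated with DMSO-dissolved compounds for 16 h at 37C, then with LiveBLAzer B/G substrate for 2 h at room temperature.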
# [13] = biological target: Androgen receptor (Homo sapiens) (UniProt P10275); assay: qHTS assay to identify small molecule agonists of the androgen receptor (AR) signaling pathway using the MDA cell line (AID 743040; note: nearly all actives have a fitted effect of over 20% in size)
# Procedure, shortened: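 Cells plated, 5 h at 37C/0% CO2; compound or DMSO pinned; 16 h at 37C; ONE-Glo added; luminescence measured after 30 min at room temperature. Reporter line: MDA-kb2 with MMTV-luciferase responsive to AR and GR.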
# [14] = qHTS assay to identify small molecule antagonists of the androgen receptor (AR) signaling pathway using the MDA cell line - cell viability counter screen (AID 743041; note: nearly all actives have a fitted effect of over 45% in size; note: potency is the fitted concentration of half-maximal effect)
# Procedure, shortened: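 Cells were plated at 3,000 per well and left 5 h. Compounds in DMSO were then pinned in, followed by R1881. After 16 h at 37C, CellTiter-Fluor fluorescence gave viability.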
# [15] = qHTS assay to identify small molecule antagonists of the androgen receptor (AR) signaling pathway - cell viability counter screen (AID 743033; note: nearly all actives have a fitted effect of over 45% in size)
# [16] = qHTS assay to identify small molecule antagonists of the glucocorticoid receptor (GR) signaling pathway - cell viability counter screen (AID 720693); note: nearly all actives have a fitted effect of over 55% in size; note: potency is the fitted concentration of half-maximal effect
# [17] = biological target: Glucocorticoid receptor (Homo sapiens) (UniProt P04150); assay: qHTS assay to identify small molecule agonists of the glucocorticoid receptor (GR) signaling pathway (AID 720691; active = well fitted activation curve with a large enough effect in the signal ratio in the repeat runs, not every such curve was filed as active; inconclusive = weak or mixed curves, or effect the other way; inactive = no such curve, though single readings can be large or run the other way; the % refers to the signal ratio; note: potency is the fitted concentration of half-maximal effect); settings: GR-bla HeLa, beta-lactamase reporter ratio, 18 h; activation: at 62.4 µM (top of the series)
# Procedure, shortened: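 Fluorescence intensity from LiveBLAzer B/G FRET substrate (2 h, room temperature) reports beta-lactamase expression driven by the glucocorticoid response element in GR-bla HeLa cells after 18 h compound exposure at 37 C.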
# [18] = biological target: Glucocorticoid receptor (Homo sapiens) (UniProt P04150); assay: qHTS assay to identify small molecule antagonists of the glucocorticoid receptor (GR) signaling pathway (AID 720692; active = well fitted inhibition curve with a large enough effect in the signal ratio in the repeat runs, not every such curve was filed as active; inconclusive = weak or mixed curves, or effect the other way; inactive = no such curve, though single readings can be large or run the other way; the % refers to the signal ratio)
# Procedure, shortened: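 HeLa GR-bla cells; cmpd + dex 5 nM final, 18 h 37 C; LiveBLAzer B/G FRET substrate 2 h RT; fluorescence intensity read. Antagonist mode, qHTS.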
# [19] = biological target: Androgen receptor (Homo sapiens) (UniProt P10275); assay: qHTS assay to identify small molecule antagonists of the androgen receptor (AR) signaling pathway (AID 743035; active = well fitted inhibition curve with a large enough effect in the signal ratio in the repeat runs, not every such curve was filed as active; inconclusive = weak or mixed curves, or effect the other way; inactive = no such curve, though single readings can be large or run the other way; the % refers to the signal ratio)
# Procedure, shortened: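 Fluorescence from a beta-lactamase FRET substrate (LiveBLAzer B/G, 2 h, room temperature) measured inhibition of R1881-stimulated signaling in GeneBLAzer AR-UAS-bla HEK293 cells exposed to compound for 16 h at 37C.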
# [20] = biological target: Androgen receptor (Homo sapiens) (UniProt P10275); assay: qHTS assay to identify small molecule antagonists of the androgen receptor (AR) signaling pathway using the MDA cell line (AID 743042; note: nearly all actives have a fitted effect of over 55% in size)
# Procedure, shortened: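 Antagonist mode: compounds plus R1881 agonist added to MDA-kb2 AR-luc cells, incubated 16 h at 37C. Luciferase reporter luminescence quantified, with multiplexed CellTiter-Fluor readout for cell viability.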
# Chain of Glucocorticoid receptor (Homo sapiens) (P04150 whole entry, looked up): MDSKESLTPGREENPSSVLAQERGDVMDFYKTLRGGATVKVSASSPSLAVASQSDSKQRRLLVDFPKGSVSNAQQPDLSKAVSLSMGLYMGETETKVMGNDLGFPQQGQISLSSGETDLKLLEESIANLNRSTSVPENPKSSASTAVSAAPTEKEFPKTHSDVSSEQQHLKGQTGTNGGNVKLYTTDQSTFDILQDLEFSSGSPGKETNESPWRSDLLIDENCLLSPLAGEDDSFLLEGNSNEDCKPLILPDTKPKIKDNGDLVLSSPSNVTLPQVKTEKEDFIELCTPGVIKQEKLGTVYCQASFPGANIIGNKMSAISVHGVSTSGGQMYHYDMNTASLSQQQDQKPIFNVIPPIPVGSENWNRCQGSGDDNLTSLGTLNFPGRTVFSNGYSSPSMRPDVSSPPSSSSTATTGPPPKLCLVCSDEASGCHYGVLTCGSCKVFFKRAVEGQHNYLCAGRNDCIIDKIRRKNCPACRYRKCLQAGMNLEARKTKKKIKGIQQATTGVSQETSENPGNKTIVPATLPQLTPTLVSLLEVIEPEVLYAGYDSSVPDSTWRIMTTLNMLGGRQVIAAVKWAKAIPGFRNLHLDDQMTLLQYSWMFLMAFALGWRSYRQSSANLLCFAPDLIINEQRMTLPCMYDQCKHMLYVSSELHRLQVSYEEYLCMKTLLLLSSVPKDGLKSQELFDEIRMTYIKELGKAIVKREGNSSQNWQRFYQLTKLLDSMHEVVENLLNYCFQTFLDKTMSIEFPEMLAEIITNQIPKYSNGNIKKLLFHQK
# Chain of Androgen receptor (Homo sapiens) (P10275 whole entry, looked up): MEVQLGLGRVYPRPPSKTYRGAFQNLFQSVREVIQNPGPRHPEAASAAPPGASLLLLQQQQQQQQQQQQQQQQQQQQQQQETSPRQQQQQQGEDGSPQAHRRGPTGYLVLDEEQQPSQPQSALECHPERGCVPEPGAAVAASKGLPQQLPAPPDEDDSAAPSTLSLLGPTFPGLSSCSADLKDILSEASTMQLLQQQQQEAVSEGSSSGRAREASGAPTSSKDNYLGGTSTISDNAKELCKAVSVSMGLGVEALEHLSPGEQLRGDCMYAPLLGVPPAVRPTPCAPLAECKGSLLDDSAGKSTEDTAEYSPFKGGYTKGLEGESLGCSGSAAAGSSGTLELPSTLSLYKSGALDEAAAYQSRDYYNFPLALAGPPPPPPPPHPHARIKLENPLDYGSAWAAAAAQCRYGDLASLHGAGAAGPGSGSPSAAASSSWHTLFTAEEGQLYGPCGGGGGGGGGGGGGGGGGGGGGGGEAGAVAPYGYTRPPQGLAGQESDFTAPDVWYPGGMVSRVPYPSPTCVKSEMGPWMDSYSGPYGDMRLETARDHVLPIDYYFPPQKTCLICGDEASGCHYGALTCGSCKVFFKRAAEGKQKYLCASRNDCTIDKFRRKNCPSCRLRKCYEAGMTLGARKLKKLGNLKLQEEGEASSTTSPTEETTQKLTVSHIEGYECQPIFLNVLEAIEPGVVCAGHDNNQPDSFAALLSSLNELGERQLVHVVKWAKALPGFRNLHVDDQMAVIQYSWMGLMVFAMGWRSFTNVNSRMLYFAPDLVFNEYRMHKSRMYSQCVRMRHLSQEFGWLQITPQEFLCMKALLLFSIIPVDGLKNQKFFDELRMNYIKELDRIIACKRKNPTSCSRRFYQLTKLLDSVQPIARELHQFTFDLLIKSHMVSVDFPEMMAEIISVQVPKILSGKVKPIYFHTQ
Compound,Potency [1],Potency [2],Potency [3],Potency [4],Potency [5],outcome [6],Potency [7],outcome [8],Potency [9],Potency [10],Potency [11],Potency [12],Potency [13],Potency [14],Potency [15],Potency [16],Potency [17],Potency [18],Potency [19],Potency [20]
C=C1C(=C/C=C2\CCC[C@]3(C)[C@@H]([C@H](C)/C=C/[C@H](C)C(C)C)CC[C@@H]23)C[C@@H](O)C[C@@H]1O,inactive,inactive,inactive,inactive,inactive,inactive,inactive,inactive,13.3 µM (active),21.1 µM (active),16.8 µM (active),inactive,inactive,inactive,–,–,–,–,–,–
Cc1nnc(C(C)C)n1C1C[C@H]2CC[C@@H](C1)N2CC[C@H](NC(=O)C1CCC(F)(F)CC1)c1ccccc1 (some centres undefined),inactive,inactive,inactive,inactive,inactive,inactive,inactive,inactive,inactive,inactive,inactive,–,–,inactive,inactive,–,–,–,–,–
CN1CCc2c(c3ccccc3n2Cc2ccccc2)C1,inactive,inactive,inactive,inactive,inactive,inactive,inactive,inactive,–,–,–,–,–,inactive,inactive,inactive,–,–,–,–
CC(=O)[C@]1(O)Cc2c(O)c3c(c(O)c2[C@@H](O[C@H]2C[C@H](N)[C@H](O)[C@H](C)O2)C1)C(=O)c1c(O)cccc1C3=O,inactive,inactive,inactive,inactive,inactive,inactive,–,inactive,18.8 nM (active) and 21.1 nM (active),–,–,–,–,11.9 µM (active),–,3.01 µM (active),10.7 µM [inconclusive] (active) and 23.9 µM [inconclusive] (active),–,–,–
CCC[C@@H]1C[C@@H](C(=O)N[C@@H]([C@H]2O[C@H](SC)[C@H](O)[C@@H](O)[C@H]2O)[C@H](C)Cl)N(C)C1,inactive,inactive,inactive,inactive,inactive,inactive,inactive,inactive,–,–,–,–,–,inactive,inactive,inactive,–,–,–,–
C[C@]12CC[C@@H]3c4ccc(OS(=O)(=O)O)cc4CC[C@H]3[C@@H]1CCC2=O,inactive,inactive,inactive,inactive,inactive,–,inactive,inactive,inactive,inactive,inactive,–,–,inactive,inactive,inactive,inactive,inactive,–,–
O=C(O)CCC/C=C\C[C@@H]1[C@@H](/C=C/[C@@H](O)COc2cccc(Cl)c2)[C@H](O)C[C@@H]1O,inactive,inactive,inactive,inactive,inactive,inactive,inactive,inactive,inactive,inactive,inactive,inactive,inactive,inactive,inactive,–,–,–,inactive,inactive
O=[n+]1ccn([O-])c2ccccc21,inactive,inactive,inactive,inactive,inactive,–,inactive,inactive,inactive,inactive,inactive,–,–,inactive,inactive,inactive,inactive,inactive,–,–
O=C(COc1ccc(Cl)cc1)OCCNC12CC3CC(CC(C3)C1)C2,inactive,inactive,inactive,inactive,inactive,inactive,inactive,inactive,inactive,–,–,–,–,inactive,inactive,inactive,–,–,–,–
CC(C)[C@@H](C)/C=C/[C@@H](C)[C@H]1CC[C@H]2/C(=C/C=C3\C[C@@H](O)CC[C@@H]3C)CCC[C@]12C,inactive,inactive,inactive,inactive,inactive,inactive,inactive,inactive,–,–,–,–,–,inactive,inactive,inactive,–,–,–,–
C=C1/C(=C\C=C2/CCC[C@]3(C)[C@@H]([C@H](C)OCCC(C)(C)O)CC[C@@H]23)C[C@@H](O)C[C@@H]1O,inactive,inactive,inactive,inactive,inactive,inactive,inactive,inactive,8.41 µM (active),13.3 µM (active),–,–,–,inactive,inactive,–,–,–,–,–
CCOC(=O)Nc1ccc2c(c1)N(C(=O)CN(C)C)c1ccccc1CC2,inactive,inactive,inactive,inactive,inactive,inactive,inactive,inactive,61.1 µM (active),–,–,–,–,–,inactive,inactive,–,–,–,–
CO[C@H]1C[C@@H]2CC[C@@H](C)[C@@](O)(O2)C(=O)C(=O)N2CCCC[C@H]2C(=O)O[C@H]([C@H](C)C[C@@H]2CC[C@@H](OC(=O)C(C)(CO)CO)[C@H](OC)C2)CC(=O)[C@H](C)/C=C(\C)[C@@H](O)[C@@H](OC)C(=O)[C@H](C)C[C@H](C)/C=C/C=C/C=C/1C,inactive,inactive,inactive,inactive,inactive,inactive,inactive,inactive,inactive,inactive,inactive,–,–,inactive,inactive,–,–,–,–,–
CC(O)[C@H]1CC[C@H]2[C@@H]3CC[C@@H]4C[C@@H](O)CC[C@]4(C)[C@H]3CC[C@]12C (some centres undefined),inactive,inactive,inactive,inactive,inactive,inactive,inactive,inactive,–,–,–,–,–,inactive,inactive,inactive,–,–,–,–
C=C1C(=C/C=C2\CCC[C@]3(C)[C@@H]([C@H](C)CCCC(C)(C)O)CC[C@@H]23)C[C@@H](O)C[C@@H]1O,inactive,inactive,inactive,inactive,inactive,inactive,inactive,inactive,5.96 µM (active),11.9 µM (active),10.6 µM (active),–,–,–,inactive,–,–,–,–,–
